TDP-43 yeast inh: inhibitors of TDP-43 toxicity in yeast; TDP-43 expressing yeast growth rescue, BacTiter-Glo, 24 h; Potency, µM (series often up to 46.1 µM), most hits filed as activators; actives 1.8% (n = 410,000); AID 652104; further: nearly all actives have a fitted effect of over 50% in size
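Cell-based yeast growth screen: TDP-43 expression induced in galactose, inoculum OD600=0.02 after raffinose pregrowth to mid-log. Read-out BacTiter-Glo luminescence at 24 hr, 30 deg C; inhibition of toxicity seen as signal increase.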
GRP78 ERSR act: ER stress response induction in glioma; U87-MG GRP78 promoter luciferase reporter, 16 h; Potency, µM, actives largely listed as activators; actives 0.02% (n = 420,000); further: series mostly up to about 76 µM; nearly all actives have a fitted effect of over 35% in size
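ERSR induction read as luciferase luminescence (Bright-Glo, 10 min at room temperature) in stably transfected human U87-MG glioma cells exposed to compounds for 16 h, using GRP78 as sensor.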
FUS suppressor: suppressors of FUS proteinopathy in yeast; S. cerevisiae FUS-expressing, growth rescue, OD600, 24 h; Potency, µM (titrated, usually from 76.6 µM), most hits filed as activators; actives 0.24% (n = 390,000); AID 1347120; further: nearly all actives have a fitted effect of over 55% in size
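Read-out: OD at 600 nm after 24hr at 30C, reporting rescue of FUS-induced yeast toxicity. Cells at OD 0.005 in galactose (2%) minimal medium; compounds tested in a dilution series; CP55940 titration from 92uM final as control.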
aSyn rescue: alpha-synuclein toxicity inhibition in yeast | Yeast expressing alpha-synuclein, growth rescue, BacTiter-Glo, 24 h | Potency, µM (titrated, usually from 46.1 µM), actives largely listed as activators | actives 0.14% (n = 370,000) | AID 652106; further: nearly all actives have a fitted effect of over 65% in size
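Screening used galactose-induced yeast with toxic alpha-synuclein levels, exposed to compound for 24 hr at 30 deg C. Cell growth, read with BacTiter-Glo luminescence, gave the measured signal.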
Abeta rescue: compounds reversing amyloid beta toxicity in yeast. yeast expressing A-beta42, growth rescue, OD600, 48 h; response scale: 0% DMSO, 100% iron-clioquinol control. Potency, µM (titrated, usually from 46.1 µM), most hits filed as activators. actives 0.063% (n = 410,000). AID 1347071; further: nearly all actives have a fitted effect of over 55% in size
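Yeast A-beta toxicity model in growth medium with pinned compounds, 48 h at 30 C; growth read as absorbance at 600 nm. Normalized to FeCl3/clioquinol equimolar mix (positive) and DMSO (negative).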
MBNL1-CUG inh: inhibitors of human MBNL1 binding to CUG repeat RNA. TR-FRET MBNL1-His/biotin-(CUG)12 binding, 665/545 ratio. actives 0.036% (n = 280,000). Potency, µM (doses to about 57.5 µM), usual class: inhibitors; active means well fitted inhibition curve with a large enough effect in the signal ratio, with a control signal flat, not every such curve was filed as active; inconclusive means small, poorly fitted or top-dose-only effect, or effect the other way, or a change in a side signal; inactive means no such curve, though single readings can be large or run the other way; the % refers to the signal ratio
Target sequence (Q9NR56 whole entry, looked up): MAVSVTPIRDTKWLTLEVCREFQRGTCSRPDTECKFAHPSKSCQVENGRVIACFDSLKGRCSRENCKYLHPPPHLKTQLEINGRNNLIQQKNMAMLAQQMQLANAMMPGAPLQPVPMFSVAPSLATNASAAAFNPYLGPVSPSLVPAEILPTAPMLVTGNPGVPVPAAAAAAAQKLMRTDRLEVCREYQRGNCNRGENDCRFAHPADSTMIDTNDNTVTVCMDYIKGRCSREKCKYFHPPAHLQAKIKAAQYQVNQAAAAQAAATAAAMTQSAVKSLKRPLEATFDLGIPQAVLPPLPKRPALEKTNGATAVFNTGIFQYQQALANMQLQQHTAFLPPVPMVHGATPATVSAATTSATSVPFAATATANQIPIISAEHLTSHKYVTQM
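TR-FRET between His-tagged MBNL1 and biotin-(CUG)12 RNA, detected with Tb anti-His antibody (0.055 ng/ul) and streptavidin-XL665 (5 nM), 60 min at room temperature. Compounds titrated 92 nM to 58 uM; 665/545 nm ratio normalized to buffer and complex controls.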
A number is an active result; – = inactive; ? = inconclusive; · = no result given. A selection: hits, their analogues and other compounds. The true share with any hit is near 2%. Unless noted, the call rests on the fitted dose curve; in most records, active means well fitted curve in the direction sought with a large enough effect; inconclusive means small, poorly fitted or top-dose-only effect, or another doubt; inactive means no such curve, though single readings can be large; an effect the other way counts as inactive or inconclusive.

SMILES	TDP-43 yeast inh	GRP78 ERSR act	FUS suppressor	aSyn rescue	Abeta rescue	MBNL1-CUG inh
COC(=O)[C@@H]1CCCN1Cc1ccc2c(c1)CN(Cc1cccn1-c1ncccn1)CCO2	·	–	·	·	·	·
CC1CN(CCNC(=O)C2CCCc3c2[nH]c2ccccc32)Cc2ccccc2O1 (configuration not stated)	·	–	·	·	·	·
COc1ccccc1N(C)S(=O)(=O)c1ccc(Cl)c(C(=O)Nc2cccc(C)n2)c1	–	–	–	–	–	·
CCOc1ccc(-c2noc(CCC(=O)O)n2)cc1	31.6µM	–	–	–	–	–
CC1(Cc2cc(Cl)ccc2C(F)(F)F)C(=O)Nc2c(Cl)cccc21 (configuration not stated)	–	–	–	–	–	·
O=C(Nc1nc2c(s1)CCCC2)c1ccc2ncsc2c1	13µM	–	–	–	–	–
COc1ccc(C2=Nc3ccccc3N(C(=O)c3ccc(C(F)(F)F)cc3)C2C(=O)NCc2ccccc2)cc1 (configuration not stated)	–	·	22.4µM	–	–	·
Cc1nc(N2CCOCC2)c2c(C)c(C(=O)Nc3ccccc3C(F)(F)F)sc2n1	?	–	–	–	–	–
COCCN(CC(=O)NC1CCCCC1)C(=O)/C=C/C(=O)c1ccc(OC)cc1O	14.1µM	–	–	–	–	–
CCN(CC)c1nc2c(S(=O)(=O)c3ccccc3)nnn2c2ccc(Cl)cc12	13µM	–	?	·	–	·
CCNC(=O)CN(c1ccc(Cl)cc1)S(=O)(=O)c1ccccc1	11µM	–	–	–	–	–
CC(=O)Nc1ccc(NC(=O)Cc2sc(-c3cccnc3)nc2-c2ccc(C)cc2)cc1	–	?	28µM	–	–	–
COc1ccc(OC(C)C(=O)NCc2nc(-c3ccc(Cl)cc3)no2)cc1 (configuration not stated)	16µM	–	?	·	–	·
Clc1ccccc1-c1nn2c(-c3ccccn3)nnc2s1	12.6µM	–	–	–	–	–
O=C(COC(=O)c1nc(Cl)ccc1Cl)NCc1ccc(Cl)cc1	17.8µM	–	–	–	–	·
CCNC(=O)CN(c1ccccc1)S(=O)(=O)c1ccc(Cl)cc1	–	–	–	–	–	–
O=C(NCC1(N2CCOCC2)CCCCC1)c1cnn(-c2nccc(-c3ccco3)n2)c1C1CC1	·	–	·	·	·	·
CC(C)C(=O)NC(c1cccc([N+](=O)[O-])c1)c1ccc2cccnc2c1O (configuration not stated)	35µM	–	–	–	–	–
COCc1cc(C)nc2oc(C(=O)c3ccccc3)c(N)c12	13µM	–	–	–	–	?
CC(C)(C)n1ncc2c(=O)n(Cc3ccc(C#N)c(F)c3)cnc21	·	–	·	·	·	·
Nc1ncnc2c(C3OC(CO)C(O)C3O)c[nH]c12 (configuration not stated)	3.2µM	–	·	11µM	–	·
CC(=O)Nc1ccc2[nH]c3ccccc3c2c1	–	–	–	–	–	–
c1ccc(Nc2scc(-c3ccccc3)[n+]2Cc2ccco2)cc1	20µM	?	–	–	–	–
COc1cc(=O)n2c(c1C(=O)NC(C)c1ccco1)CCN(C(=O)c1ccnc(Cl)c1)CC2 (configuration not stated)	·	–	·	·	·	·
CCOC(=O)C(=O)Nc1nccs1	–	–	–	–	–	–
Cc1cc(C)cc(Nc2nc3ccc(C)cc3n3cnnc23)c1	–	–	–	–	–	–
Cc1nn(C)c2ncc(C(=O)c3ccccc3O)cc12	–	–	–	–	–	–
CCc1ccc(OC(C)C(=O)N2CCC(c3nc4ccccc4s3)CC2)cc1 (configuration not stated)	16µM	–	?	·	–	·
O=C(OCc1c(Cl)cccc1Cl)c1cccnc1Cl	12.6µM	–	–	–	–	–
O=S1(=O)CCOC[C@H](c2ccccc2)N1Cc1ccc(Cl)c(Cl)c1	·	–	·	·	·	·

High-throughput results from PubChem.
